This is one part of a sample in which hits are shown more often than they occur.
Tg IFNy HTS: inhibitors of Toxoplasma gondii growth with IFN-gamma | 69,000 tested, 3.8% active | activity change, negative = inhibition, % (test concentration not listed) | Toxoplasma gondii growth in IFN-gamma-treated host cells; stronger effect = lower value; in the data active means activity change below about -70%, passing the limit was not always enough;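 further: host cells are HeLa cells infected with Toxoplasma gondii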
* = called active by the depositor.

Screening CC1CCCCN1CCCNC(=O)c1nc(-c2ccc(Cl)cc2)n2c1CCCCC2 (configuration not stated) returned Tg IFNy HTS -37.
Screening Cc1nc(-c2ccccc2F)sc1C(=O)NCc1nc(Cc2ccccc2)no1 returned Tg IFNy HTS -6.
Nc1cnc(-c2ccc(-c3ccn[nH]3)cc2)cn1 was read as Tg IFNy HTS -40.
`COc1cccc(SCC(=O)NC2Cc3ccccc3C2)c1` gave Tg IFNy HTS -4.
For NC(=O)C1(N2CCCCC2)CCN(c2ncc(NC(=O)c3ccc(Cl)cc3)cc2C(=O)O)CC1 the results were Tg IFNy HTS 2.
O=C1CCC2(CCN(C(=O)CC3CC3)CC2)N1 was read as Tg IFNy HTS 71.
`c1ccc2c(Cc3c[nH]c4ccccc34)c[nH]c2c1` gave Tg IFNy HTS 10.
c1ccc(-c2nc3ccccc3[nH]2)cc1 was read as Tg IFNy HTS 167.
For O=Nc1c(-c2c(O)[nH]c3cc(Br)ccc23)[nH]c2ccccc12 the results were Tg IFNy HTS -92*.
COc1ccc(-c2cc(C(F)(F)F)n3nc(-c4cccs4)cc3n2)cc1 was read as Tg IFNy HTS -51.
O=C1OC(=O)C2C1[C@@H]1CC[C@H]2O1 (some centres not stated) was read as Tg IFNy HTS -77*.
For COC1CC2(CCN(c3nncs3)CC2)c2ccc(C)cc21 (configuration not stated) the results were Tg IFNy HTS -42.
For Cc1cccc(CCNC(=O)c2ccc(-c3nc(CN4CCN(c5ccccc5)CC4)c(C)o3)cc2)c1 the results were Tg IFNy HTS -45.
CCOc1ccc(CNC(=O)c2nc(Nc3ccc(CC)cc3)c3ccccc3n2)cc1 was read as Tg IFNy HTS 44.
Screening CCN(CC)c1ncnc2c1cnn2CC(=O)NCc1cccc(OC)c1 returned Tg IFNy HTS 84.
For CC(C)c1ccc(NC(=O)CN2C(=O)CCc3cc(S(=O)(=O)N4CCOCC4)ccc32)cc1 the results were Tg IFNy HTS -18.
For CCn1c(CC2CCN(Cc3nc(C(C)C)cs3)CC2)n[nH]c1=O the results were Tg IFNy HTS -2.
For Cc1cc(OCCN2CCNCC2)cc(C)c1Cl the results were Tg IFNy HTS -58.
For CCN1C(=O)CCc2cc(NS(=O)(=O)c3ccc(C)c(Cl)c3)ccc21 the results were Tg IFNy HTS -83*.
COc1cccc(C(=O)N2CCN(Cc3ccc(Cn4cccn4)cc3)CC2)c1 was read as Tg IFNy HTS -6.
Screening CC(C)Oc1ccc(C(CC(=O)O)C(C)C)cc1 (configuration not stated) returned Tg IFNy HTS 36.
Screening OCCN1CCN(CCCN2c3ccccc3C=Cc3ccccc32)CC1 returned Tg IFNy HTS 17.
Cc1cc(C(=O)c2ccc(C(C)(C)C)cc2)c(N)s1 was read as Tg IFNy HTS 19.
`O=C1NCc2c1c1c3ccccc3[nH]c1c1[nH]c3ccccc3c21` gave Tg IFNy HTS 1.
For C[C@@H]1CCCCO[C@H](CN(C)S(=O)(=O)c2ccccc2)[C@H](C)CN([C@@H](C)CO)C(=O)c2cc(NC(=O)Nc3ccc4c(c3)OCO4)ccc2O1 the results were Tg IFNy HTS 251.
`O=C(NC(=O)c1ccccc1F)OCc1ccc(Cl)cc1Cl` gave Tg IFNy HTS -37.
Screening CC1=CC(C)(C)N=C(Nc2nc(C)c3cc(C)cc(C)c3n2)N1 returned Tg IFNy HTS -99*.
For O=S(=O)(c1cccs1)N1CC[C@H](O)[C@@H]1Cc1ccccc1 the results were Tg IFNy HTS 1.
`Cc1ccc(C(=O)N2CCCC(Cn3cc(-c4ccccn4)nn3)C2)cc1C` (configuration not stated) gave Tg IFNy HTS 12.
Cc1nc2nc(CC(=O)Nc3nc4c(s3)CCCCCC4)[nH]n2c(=O)c1C was read as Tg IFNy HTS -39.
`Nc1nc(Nc2ccc(S(N)(=O)=O)cc2)nn1C(=O)c1c(F)cccc1F` gave Tg IFNy HTS -72*.
Screening CN(C(=O)CSc1ccc(C(F)(F)F)cn1)c1c2c(nn1C)CCCC2 returned Tg IFNy HTS -26.
For CCc1ncc(C(=O)N(C)C(C)c2ccon2)cn1 (configuration not stated) the results were Tg IFNy HTS 8.
`COc1cccc(NC(=O)c2nc(Nc3ccc(C)cc3)c3ccccc3n2)c1` gave Tg IFNy HTS -88*.
Screening CC1(C)CCC(c2ccc(Cl)cc2)=C(CN2CCN(c3ccc(C(=O)NS(=O)(=O)c4ccc(N[C@H](CCN5CCOCC5)CSc5ccccc5)c(S(=O)(=O)C(F)(F)F)c4)cc3)CC2)C1 returned Tg IFNy HTS -72*.
For CCN1c2cc(C)ccc2-n2cccc2C12CCN(S(=O)(=O)c1ccc(OC)c(Cl)c1)CC2 the results were Tg IFNy HTS -100*.
Screening CCn1cnc2cc(NC(=O)CCC(=O)Nc3nc(C)c(C)s3)ccc21 returned Tg IFNy HTS 42.
O=C1NCC2(CCCN(C(=O)Cn3cc(C(F)(F)F)ccc3=O)CC2)O1 (configuration not stated) was read as Tg IFNy HTS -5.
Screening Cc1nc(-c2ccc(F)cc2)sc1CCNS(=O)(=O)c1ccccc1Cl returned Tg IFNy HTS 48.
COc1ccccc1NC(=O)N1C[C@H](O)COC[C@@H]2O[C@@H](CC(=O)N3CCC(Cc4ccccc4)CC3)CC[C@H]21 was read as Tg IFNy HTS -75*.
Cc1noc2ncnc(SCC(=O)c3ccc(Cl)cc3)c12 was read as Tg IFNy HTS 24.
For Cc1c(S(=O)(=O)N2CCN(c3nsc4ccccc34)CC2)cnn1C(F)F the results were Tg IFNy HTS 15.
`O=C(Nc1ccccc1)Nc1nc(=O)c2ccccc2s1` gave Tg IFNy HTS 143.
Screening CC1(C)CC1(CNC(=O)CN1C(=O)CNC1=O)c1ccccc1 (configuration not stated) returned Tg IFNy HTS 2.
`CC(C)n1cnc2c(N3CCCC3)nc(C3CCN(C(=O)N(C)C)CC3)cc21` gave Tg IFNy HTS 2.
